The record followed here is PubChem BioAssay (Tox21).

Results filed as inconclusive are left out. The source made the active and inactive calls. Unless noted, calls come from the whole dose curve; as a rule, active = well fitted cell-killing curve with a large enough effect in the repeat runs (not every such curve was filed as active); inconclusive = weak or mixed curves, or effect the other way; inactive = no such curve, though single readings can be large or run the other way.
% is set by controls: 0 for no effect and ±100 for the full control effect.

In one assay the target is Bile acid receptor (Homo sapiens) (UniProt Q96RI1). Briefly: qHTS assay to identify small molecule agonists of the farnesoid-X-receptor (FXR) signaling pathway (AID 743220; active = well fitted activation curve with a large enough effect in the signal ratio in the repeat runs, not every such curve was filed as active; the % refers to the signal ratio). As to conditions: HEK293T FXR-UAS-bla, beta-lactamase FRET ratio, 16 h; series mostly up to 62.6 µM; activation: at the top concentration. An outline of the steps: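 FXR-UAS-bla HEK 293T cells carrying a UAS-driven beta-lactamase reporter were plated for 5 h at 37C/5% CO2, then exposed to DMSO-dissolved Tox21 10K compounds for 16 h at 37C. A LiveBLAzer B/G FRET substrate was loaded for 2 h at room temperature before fluorescence reading.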
Bile acid receptor (Homo sapiens), sequence (Q96RI1 whole entry, looked up): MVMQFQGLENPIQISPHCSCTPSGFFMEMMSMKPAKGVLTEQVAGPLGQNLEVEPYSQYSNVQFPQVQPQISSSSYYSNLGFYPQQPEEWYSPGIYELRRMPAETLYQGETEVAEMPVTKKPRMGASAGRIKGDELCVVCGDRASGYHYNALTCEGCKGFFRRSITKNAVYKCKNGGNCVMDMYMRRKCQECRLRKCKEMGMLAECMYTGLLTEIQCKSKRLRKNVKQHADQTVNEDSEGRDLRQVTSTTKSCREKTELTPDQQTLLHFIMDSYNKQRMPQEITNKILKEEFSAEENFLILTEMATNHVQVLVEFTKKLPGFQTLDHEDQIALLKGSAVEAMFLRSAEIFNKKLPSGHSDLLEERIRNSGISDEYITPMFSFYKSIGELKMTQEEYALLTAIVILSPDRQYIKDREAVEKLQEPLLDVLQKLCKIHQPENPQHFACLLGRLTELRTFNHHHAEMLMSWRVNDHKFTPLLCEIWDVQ
For orientation: qHTS replaces the single test concentration by a dilution series.
`O=C(O)COc1nc(Cl)c(Cl)cc1Cl`: the “activation” value is -5.47% [at 81.1 µM] (inactive).
On to `O=c1oc2ccccc2c(O)c1Cc1c(O)c2ccccc2oc1=O`, for which the “activation” value was -0.508% (inactive).
With `Oc1cc(Cl)c(Cl)c(Cl)c1`, the “activation” value was -0.261% (inactive).
As to `CC(C)C1CCC(Cc2ccc(Cl)cc2)C1(O)Cn1cncn1` (centres undefined), the “activation” value was -9.59% (inactive).
The same measure, in the same setting: for `CCC(C)c1cc([N+](=O)[O-])cc([N+](=O)[O-])c1OC(=O)C=C(C)C` (centres undefined) the value was -0.399% (inactive).
As for `CCCSP(=O)(OCC)SCCC`, the “activation” value is 6.26% [at 81.1 µM] (inactive).
On to `CC(C)CC(C)(c1ccc(O)cc1)c1ccc(O)cc1`, for which the “activation” value is 2.22% (inactive).
Same read-out and setting: for `CS(=O)(=O)c1ccc(C(=O)C2C(=O)CCCC2=O)c([N+](=O)[O-])c1` the value was -4.94% [at 81.1 µM] (inactive).
As to `CC(C)(C)C(O)/C(=C\c1ccc(Cl)cc1Cl)n1cncn1` (centres undefined), the “activation” value was -2.75% [at 81.1 µM] (inactive).
The same measure, in the same setting: for `COC12CC[C@@]3(C[C@@H]1C(C)(O)C(C)(C)C)[C@H]1Cc4ccc(O)c5c4[C@@]3(CCN1CC1CC1)[C@H]2O5` (some centres undefined) the value was -1.15% [at 81.1 µM] (inactive); for `S=C=Nc1cccc2ccccc12`, -3.09% (inactive).
The same measure, in the same setting: the figure for `Oc1c(Br)c(Br)c(Br)c(Br)c1Br` is -3.37% [at 81.1 µM] (inactive); for `CC1CCC(C(C)C)C(OC(=O)c2ccccc2N)C1` (centres undefined) it is 5.71% (inactive).
As to `O=c1ssc(Cl)c1Cl`, the “activation” value was 4.07% (inactive).
With `Oc1ccc(C(=C(Cl)Cl)c2ccc(O)cc2)cc1`, the “activation” value was 0.442% (inactive).
The same measure, in the same setting: the figure for `Cc1cc(C)cc(OP(=O)(Oc2cc(C)cc(C)c2)Oc2cc(C)cc(C)c2)c1` is 0.709% [at 81.1 µM] (inactive).
With `Nc1ccc(Sc2ccc(N)cc2)cc1`, the “activation” value was 4.49% [at 81.1 µM] (inactive).

Test system in the next assay: not listed separately
Description: qHTS assay to identify small molecule antagonists of the farnesoid-X-receptor (FXR) signaling pathway - cell viability counter screen (AID 743221). Note: nearly all actives have a fitted effect of over 50% in size. Note: potency is the fitted concentration of half-maximal effect. As to conditions: FXR-bla HEK293T viability, CellTiter-Glo luminescence, 16 h; series mostly up to 62.6 µM; activity change, negative = cytotoxicity: at the top concentration. An outline of the steps: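 HEK 293T FXR-bla cells, 5 h pre-incubation; compound + CDCA 50 uM final, 16 h, 37 C; beta-lactamase FRET read first, then CellTiter-Glo luminescence, 30 min RT.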
Regarding `Nc1ccc(Cc2ccc(N)c(Cl)c2)cc1Cl`, the “activity change, negative = cytotoxicity” value was 14.8% (inactive).
On the same count and under the same terms, for `CC(=O)C(Cl)(Cl)Cl` the value was 0.19% (inactive).
As to `O=C(O)COc1nc(Cl)c(Cl)cc1Cl`, the “activity change, negative = cytotoxicity” value is 9.93% [at 81.1 µM] (inactive).
In the case of `CC(C)(C)c1ccc(CSc2cnn(C(C)(C)C)c(=O)c2Cl)cc1`, the “activity change, negative = cytotoxicity” value was -13.1% (inactive).
Still for that read-out and setting: for `CC[C@H]1C[C@@H]2C[C@H]3c4[nH]c5ccc(OC)cc5c4CCN(C2)[C@@H]13` the value was -23.2% [at 81.1 µM] (inactive); for `Oc1cc(Cl)c(Cl)c(Cl)c1`, -20.3% (inactive).
Same read-out and setting: for `CCC(C)c1cc([N+](=O)[O-])cc([N+](=O)[O-])c1OC(=O)C=C(C)C` (centres undefined) the value was -29.1% (inactive); for `COC(=O)N(C(=O)N1CO[C@@]2(C(=O)OC)Cc3cc(Cl)ccc3C2=N1)c1ccc(OC(F)(F)F)cc1`, 2.63% (inactive).
Same read-out and setting: the figure for `CC(C)CCCCCCCOP(=O)(Oc1ccccc1)Oc1ccccc1` is -6.58% [at 81.1 µM] (inactive); for `O=S(=O)(c1ccc(Cl)cc1)c1ccc(Cl)cc1` it is 4.29% [at 81.1 µM] (inactive).
As to `CS(=O)(=O)c1ccc(C(=O)C2C(=O)CCCC2=O)c([N+](=O)[O-])c1`, the “activity change, negative = cytotoxicity” value is -3.97% [at 81.1 µM] (inactive).
Still for that read-out and setting: for `c1ccc(OCC2CO2)cc1` (centres undefined) the value was -8.71% [at 81.1 µM] (inactive).
Consider `C=CCC1=C(C)C(OC(=O)C2C(C=C(C)C)C2(C)C)CC1=O` (centres undefined), for which the Potency was 46.3 µM (active).
In the case of `CCOP(=O)(NC(C)C)Oc1ccc(SC)c(C)c1` (centres undefined), the “activity change, negative = cytotoxicity” value was 11% [at 81.1 µM] (inactive).
In the case of `CC(C)Oc1cccc(NC(=O)c2ccccc2C(F)(F)F)c1`, the “activity change, negative = cytotoxicity” value was -14.6% (inactive).
Same read-out and setting: for `O=c1ssc(Cl)c1Cl` the value was 3.69% (inactive); for `CC1(C)CC/C(=C/c2ccc(Cl)cc2)C1(O)Cn1cncn1` (centres undefined), -3.99% (inactive).
On the same count and under the same terms, for `Oc1ccc(C(=C(Cl)Cl)c2ccc(O)cc2)cc1` the value was 0.336% (inactive); for `Oc1ccc2ccc3cccc4ccc1c2c34`, -9.65% (inactive).
Still for that read-out and setting: the figure for `O=c1[nH]c2ccccc2n1CCCN1CCC(n2c(=O)[nH]c3cc(Cl)ccc32)CC1` is 4.67% (inactive).
Turning to `[CH3][Hg][Cl]`, the Potency was 38.8 µM (active).
With `CC(=O)Nc1ccc2c(c1)Cc1ccccc1-2`, the “activity change, negative = cytotoxicity” value is -12.5% [at 81.1 µM] (inactive).

The target in the next assay is Vitamin D3 receptor (Homo sapiens) (UniProt P11473). Briefly: qHTS assay to identify small molecule agonists of the vitamin D receptor (VDR) signaling pathway (AID 743222; calls by dose curve). As to conditions: HEK293T VDR-UAS-bla, beta-lactamase FRET ratio, 16 h; series mostly up to 63.5 µM; activation: at the top concentration. The essentials: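 Cells carrying a VDR-driven beta-lactamase reporter are seeded at 2,000 per well and rested 4 h. Compounds in DMSO are added for 16 h at 37C, and FRET substrate fluorescence is measured after 2 h at room temperature.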
Vitamin D3 receptor (Homo sapiens), sequence (P11473 whole entry, looked up): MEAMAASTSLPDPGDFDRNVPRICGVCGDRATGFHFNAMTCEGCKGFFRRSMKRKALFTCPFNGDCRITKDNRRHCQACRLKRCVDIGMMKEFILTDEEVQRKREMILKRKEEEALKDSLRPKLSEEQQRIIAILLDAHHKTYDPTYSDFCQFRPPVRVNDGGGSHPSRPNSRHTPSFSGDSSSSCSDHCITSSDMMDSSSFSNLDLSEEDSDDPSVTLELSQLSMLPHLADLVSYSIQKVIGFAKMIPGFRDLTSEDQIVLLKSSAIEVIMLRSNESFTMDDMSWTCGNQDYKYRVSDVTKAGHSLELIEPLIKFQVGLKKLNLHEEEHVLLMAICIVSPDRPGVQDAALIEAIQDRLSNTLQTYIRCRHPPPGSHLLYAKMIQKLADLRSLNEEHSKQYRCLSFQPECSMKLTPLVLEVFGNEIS
Consider `O=C(O)COc1nc(Cl)c(Cl)cc1Cl`, for which the “activation” value was -9.47% [at 81.1 µM] (inactive).
Still for that read-out and setting: for `CC(C)(C)c1ccc(CSc2cnn(C(C)(C)C)c(=O)c2Cl)cc1` the value was -8.63% (inactive).
As to `Oc1cc(Cl)c(Cl)c(Cl)c1`, the “activation” value is -18.2% (inactive).
Take `CCCSP(=O)(OCC)SCCC`: the “activation” value is 1.36% [at 81.1 µM] (inactive).
Still for that read-out and setting: the figure for `CNC(C)Cc1ccc2c(c1)OCO2` (centres undefined) is -17.9% [at 81.1 µM] (inactive).
Still for that read-out and setting: for `O=S(=O)(c1ccc(Cl)cc1)c1ccc(Cl)cc1` the value was 3.1% [at 81.1 µM] (inactive); for `CCOP(=O)(NC(C)C)Oc1ccc(SC)c(C)c1` (centres undefined), 4.71% [at 81.1 µM] (inactive).
On the same count and under the same terms, the figure for `CC(C)Oc1cccc(NC(=O)c2ccccc2C(F)(F)F)c1` is -3.7% (inactive); for `Clc1ccc(CCC(Cn2ccnc2)Sc2c(Cl)cccc2Cl)cc1` (centres undefined) it is -1.84% (inactive).
Regarding `O=c1ssc(Cl)c1Cl`, the “activation” value was 10.1% (inactive).
`Cc1cc(C)cc(OP(=O)(Oc2cc(C)cc(C)c2)Oc2cc(C)cc(C)c2)c1`: the “activation” value was 4.06% [at 81.1 µM] (inactive).
On the same count and under the same terms, the figure for `c1ccc2c(c1)OCC(C1=NCCN1)O2` (centres undefined) is -19.4% (inactive).
On the same count and under the same terms, the figure for `Nc1ccc(Sc2ccc(N)cc2)cc1` is -1.34% [at 81.1 µM] (inactive).

Another assay shares this target. Briefly: qHTS assay to identify small molecule antagonists of the vitamin D receptor (VDR) signaling pathway (AID 743223; active = well fitted inhibition curve with a large enough effect in the signal ratio in the repeat runs, not every such curve was filed as active; the % refers to the signal ratio; note: potency is the fitted concentration of half-maximal effect). To be noted: VDR-UAS-bla HEK293T, beta-lactamase FRET ratio, 16 h; series mostly up to 61 µM; activity change, negative = inhibition: at the top concentration. The essentials: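 Beta-lactamase reporter read-out: FRET substrate fluorescence after 2 h at room temperature, following 16 h exposure of VDR-bla cells to test compound plus 3 nM (final) 1alpha,25-dihydroxyvitamin D3 agonist at 37C.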
For the molecule `O=c1oc2ccccc2c(O)c1Cc1c(O)c2ccccc2oc1=O`, the “activity change, negative = inhibition” value is -4.08% (inactive).
`Oc1cc(Cl)c(Cl)c(Cl)c1`: the “activity change, negative = inhibition” value is -22.1% (inactive).
As for `COC(=O)N(C(=O)N1CO[C@@]2(C(=O)OC)Cc3cc(Cl)ccc3C2=N1)c1ccc(OC(F)(F)F)cc1`, the “activity change, negative = inhibition” value is -17.8% (inactive).
The same measure, in the same setting: for `CNC(C)Cc1ccc2c(c1)OCO2` (centres undefined) the value was 2.91% [at 78.8 µM] (inactive).
Take `CC(C)CC(C)(c1ccc(O)cc1)c1ccc(O)cc1`: the Potency is 54.9 µM (active).
For the molecule `c1ccc(OCC2CO2)cc1` (centres undefined), the “activity change, negative = inhibition” value is 9.49% [at 78.8 µM] (inactive).
Still for that read-out and setting: for `S=C=Nc1cccc2ccccc12` the value was -13.2% (inactive); for `CC1(C)CC/C(=C/c2ccc(Cl)cc2)C1(O)Cn1cncn1` (centres undefined), -5.03% (inactive); for `Cc1cc(C)cc(OP(=O)(Oc2cc(C)cc(C)c2)Oc2cc(C)cc(C)c2)c1`, -5.29% [at 78.8 µM] (inactive).
As for `c1ccc2c(c1)OCC(C1=NCCN1)O2` (centres undefined), the Potency was 16.9 µM (active).

Test system in a further assay: not listed separately
Briefly: qHTS assay to identify small molecule agonists of the vitamin D receptor (VDR) signaling pathway - cell viability counter screen (AID 743224; active = well fitted cell-killing curve with a large enough effect in the repeat runs; note: nearly all actives have a fitted effect of over 50% in size; note: potency is the fitted concentration of half-maximal effect). To be noted: VDR-bla HEK293T viability, CellTiter-Glo luminescence, 16 h; series mostly up to 62.6 µM; activity change, negative = cytotoxicity: at the top concentration. An outline of the steps: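 Cells: VDR-bla, 2,000/well, settled 4 h. Treatment: compounds in DMSO, 16 h, 37C/5% CO2. Readout: CellTiter-Glo luminescence after 30 min RT.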
On to `CCCCOCN(C(=O)CCl)c1c(CC)cccc1CC`, for which the Potency is 49 µM (active).
On to `O=c1oc2ccccc2c(O)c1Cc1c(O)c2ccccc2oc1=O`, for which the “activity change, negative = cytotoxicity” value is -14.1% (inactive).
For `Oc1cc(Cl)c(Cl)c(Cl)c1`, the Potency was 36.9 µM (active).
Still for that read-out and setting: the figure for `ClC1=C(Cl)[C@]2(Cl)[C@@H]3[C@@H]4C[C@@H]([C@H]5O[C@@H]45)[C@@H]3[C@@]1(Cl)C2(Cl)Cl` is 30.6 µM (active).
In the case of `COC(=O)N(C(=O)N1CO[C@@]2(C(=O)OC)Cc3cc(Cl)ccc3C2=N1)c1ccc(OC(F)(F)F)cc1`, the “activity change, negative = cytotoxicity” value is -3.76% (inactive).
Regarding `CCCSP(=O)(OCC)SCCC`, the “activity change, negative = cytotoxicity” value is 7.23% [at 81.1 µM] (inactive).
Take `CC(C)CC(C)(c1ccc(O)cc1)c1ccc(O)cc1`: the Potency was 49 µM (active).
`CC(C)CCCCCCCOP(=O)(Oc1ccccc1)Oc1ccccc1`: the “activity change, negative = cytotoxicity” value was -15.8% [at 81.1 µM] (inactive).
`CC(C)(C)C(O)/C(=C\c1ccc(Cl)cc1Cl)n1cncn1` (centres undefined): the Potency was 59.3 µM (active).
Consider `S=C=Nc1cccc2ccccc12`, for which the Potency is 54.4 µM (active).
Still for that read-out and setting: the figure for `C=CCC1=C(C)C(OC(=O)C2C(C=C(C)C)C2(C)C)CC1=O` (centres undefined) is 18.4 µM (active).
Turning to `CCOP(=O)(NC(C)C)Oc1ccc(SC)c(C)c1` (centres undefined), the “activity change, negative = cytotoxicity” value is -0.405% [at 81.1 µM] (inactive).
As to `CC(C)Oc1cccc(NC(=O)c2ccccc2C(F)(F)F)c1`, the “activity change, negative = cytotoxicity” value was -18.1% [at 81.1 µM] (inactive).
For the molecule `CC1CCC(C(C)C)C(OC(=O)c2ccccc2N)C1` (centres undefined), the Potency is 34.2 µM (active).
Still for that read-out and setting: the figure for `O=c1ssc(Cl)c1Cl` is 43.6 µM (active); for `CC1(C)CC/C(=C/c2ccc(Cl)cc2)C1(O)Cn1cncn1` (centres undefined) it is 54.6 µM (active).
Still for that read-out and setting: the figure for `Oc1ccc(C(=C(Cl)Cl)c2ccc(O)cc2)cc1` is 48.9 µM (active).
For the molecule `O=c1[nH]c2ccccc2n1CCCN1CCC(n2c(=O)[nH]c3cc(Cl)ccc32)CC1`, the “activity change, negative = cytotoxicity” value is -9.4% (inactive).
On to `[CH3][Hg][Cl]`, for which the Potency was 38.8 µM (active).
`c1ccc2c(c1)OCC(C1=NCCN1)O2` (centres undefined): the “activity change, negative = cytotoxicity” value is 4.59% (inactive).
Same read-out and setting: for `CC(=O)Nc1ccc2c(c1)Cc1ccccc1-2` the value was -1.48% [at 81.1 µM] (inactive).
In the case of `Nc1ccc(Sc2ccc(N)cc2)cc1`, the “activity change, negative = cytotoxicity” value is -6.82% [at 81.1 µM] (inactive).
